This assay in a line: probe aWnt5a binding to arrayed compounds – biochemical, biotinylated probe, 635/667 nm fluorescence, primary screen (AID 1113).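 Further: score merges 667 nm fluorescence intensity with signal-to-noise per printed feature.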 The note with it: small-molecule microarray, higher = more signal.
Compound `COCCOC(=O)N1C(=O)[C@@]2(c3cc(C#CC4(O)CCCCCC4)ccc31)[C@H](C(=O)N1CCCCCCC1)[C@H]1C(=O)O[C@H](c3ccccc3)[C@H](c3ccccc3)N1[C@@H]2c1ccc(O)cc1` had a composite z-score of 0.629.
For the compound `C=CCC(OC(C)=O)[C@@H]1[C@@H](N(Cc2cc3ccccc3o2)C(=O)Cc2ccc(F)cc2)c2cc(OCCCO)ccc2N1C(=O)c1ccc(-c2ccccc2)cc1` (stereo not given in full), the composite z-score is -0.154.
The value for `O=C(CS)NCCCCCNC(=O)[C@H]1C[C@H]2C(=O)N[C@@H](Cc3ccccc3)C(=O)N2[C@H]1c1ccc(O)cc1` was -0.0977; that for `CO[C@H]1COC(=O)CC=C[C@@H](C)COC(=O)[C@@H](C)NC(=O)CC=C[C@@H]1C` was -0.307; that for `CCC(=O)[C@]12O[C@@]3([C@@H]4C(=O)OCC[C@@H]41)N(Cc1ccccc1)C(C)=C(C(=O)OC)[C@@H](c1ccccc1)N3C2=O` was -0.16.
As to `C[C@]1(C(=O)NCCN2CCOCC2)c2ccccc2C(=O)N(Cc2ccccc2)[C@H]1c1ccc(CO)cc1`, the composite z-score was 0.763.
`CC[C@H]1C2=C3C(CC[C@H]4C(OC)OC[C@](C)([C@@H]34)N(C(=O)OC(C)(C)C)C2)C(CO)C1CO` (stereo not given in full) registered a composite z-score of 0.379.
With `O=C1c2ccccc2[C@@]2(Cc3ccccc3N(CC(F)(F)F)C2=O)[C@H](c2ccc(CO)cc2)N1C1CCCCC1`, the composite z-score is -0.0192.
With `C=C(C(=O)CC[C@H](OC(=O)c1ccccc1-c1ccccc1C(=O)O)c1ccc(CO)o1)C(C)C`, the composite z-score was 0.0214.
In the case of `CC1=C([C@H](O)CCc2ccccc2)[C@H](CO)[C@@H]2C(=O)N(Cc3ccccc3)C(=O)[C@@H]2C1`, the composite z-score is -0.0644.

Source of the values: PubChem BioAssay.
